{"source": "PubChem BioAssay (EPA / NIEHS)", "note": "Several values for one entry are separate records, joined by “and”; a condition that tells them apart may be missing. Identical values can stand only once. Where a structure was tested more than once in an assay, its records may differ in their call. Activity calls are given as the source filed them. The calls were made as follows: active = hit-call score of the fitted dose curve at least 0.9, where 1 is the maximum; inactive = score below 0.9.", "data": [{"experiment": "ATG_E_Box_CIS: Attagene CIS-FACTORIAL HepG2 Assay for human Enhancer Box (E-box) (AID 2282936)", "conditions": "HepG2 E-box cis-reporter transcription, actives raise or lower the signal", "procedure": "ATG_CIS is a cell-based, multiplexed-readout assay that uses HepG2, a human liver cell line, with measurements taken at 24 hours after chemical dosing in a 24-well plate.ATG_E_Box_CIS is one of 52 assay component(s) measured or calculated from the ATG_CIS assay. It is designed to make measurements of mRNA induction, a form of inducible reporter, as detected with fluorescence intensity signals by Reverse transcription polymerase chain reaction (RT-PCR) and Capillary electrophoresis technology.Data from the assay component ATG_E_Box_CIS was analyzed into 1 assay endpoint. This assay endpoint, ATG_E_Box_CIS, was analyzed with bidirectional fitting relative to DMSO as the negative control and baseline of activity. Using a type of inducible reporter, measures of mRNA for gain or loss-of-signal activity can be used to understand the reporter gene at the transcription factor-level as they relate to the gene USF1. Furthermore, this assay endpoint can be referred to as a primary readout, because this assay has produced multiple assay endpoints where this one serves a reporter gene function. To generalize the intended target to other relatable targets, this assay endpoint is annotated to the dna binding intended target family, where the subfamily is basic helix-loop-helix protein.\nHuman liver HepG2 cells are transiently transfected with multiple reporter transcription units (MRTUs) in 6-well plates using FuGene 6 reagent (Roche; 3 ml FuGene/1 mg DNA). The MRTU constructs are regulated by a cis-regulating element (promoter). […] A major difference between the CIS and TRANS system is that in CIS activities of endogenous TFs are measured, whereas the TRANS assay evaluates changes in activities of exogenous, chimeric NR-Gal4 proteins. […] At the end of 24 hour incubation, total RNA was isolated using TriZol reagent (Invitrogen). The isolated RNA is then reverse-transcribed using oligo(dT) primer and Mo-MLV reverse transcriptase (Invitrogen) with DNAse I (Ambion) treatment for 30 min. The one-tenth of the produced cDNA was amplified by PCR using Taq DNA polymerase (Invitrogen) and two reporter sequence-specific primers. The PCR products were fluorescently labeled by primer extension with 6-arboxyfluorescein (6-FAM) 5'-labeled reporter sequence-specific primer (2 min at 95 C, 20 s at 68 C and 10 min at 72 C) and these products were digested with 5U of HpaI (New England Biolabs) for 2h at 37 C. The fragments were purified using Qiaquick PCR columns (Qiagen), analyzed on an ABI 3130xL genetic analyzer (Applied Biosystems) with peak positions identified by using a set of X-rhodamine (ROX)-labeled MapMarker1000 molecular weight standards (BioVentures). The raw capillary electrophoresis data was processed using Attagraph software (Attagene).", "values": [{"molecule": "C#CCOC(=O)[C@@H](C)Oc1ccc(Oc2ncc(Cl)cc2F)cc1", "outcome": "inactive"}, {"molecule": "CCCCCOC(=O)COc1cc(N2C(=O)C3=C(CCCC3)C2=O)c(F)cc1Cl", "AC50": "50 µM (active)"}, {"molecule": "COC(=O)c1cccc(C)c1S(=O)(=O)NC(=O)Nc1nc(OCC(F)(F)F)nc(N(C)C)n1", "outcome": "inactive"}, {"molecule": "CCOC(=O)c1ccc(O)cc1", "outcome": "inactive", "AC50": "167 µM (active)"}, {"molecule": "OB(O)O", "outcome": "inactive"}, {"molecule": "O=C(c1ccc(O)cc1O)c1ccc(O)cc1O", "outcome": "inactive"}, {"molecule": "C[C@]12CC[C@@H]3c4ccc(O)cc4C[C@@H](CCCCCCCCCS(=O)CCCC(F)(F)C(F)(F)F)[C@H]3[C@@H]1CC[C@@H]2O", "note": "(stereo not given in full)", "outcome": "inactive"}, {"molecule": "S=C(S)NCCNC(=S)S.[Mn+2].[S-]C([S-])=NCCN=C([S-])[S-].[Zn+2]", "outcome": "inactive"}, {"molecule": "CCOC(=O)NCCOc1ccc(Oc2ccccc2)cc1", "outcome": "inactive"}, {"molecule": "C[C@]12C[C@H](O)[C@H]3[C@@H](CCC4=CC(=O)CC[C@@]43C)[C@@H]1CC[C@@H]2C(=O)CO", "outcome": "inactive"}, {"molecule": "CCCOC(=O)c1ccc(C(=O)OCCC)nc1", "outcome": "inactive"}, {"molecule": "Oc1ccc(C(c2ccc(O)cc2)C(Cl)(Cl)Cl)cc1", "outcome": "inactive"}, {"molecule": "COc1c(Cl)ccc(Cl)c1C(=O)O", "outcome": "inactive"}, {"molecule": "O=C(c1ccccc1)C1CCCCC1", "outcome": "inactive"}, {"molecule": "CCCN(CCC)c1c([N+](=O)[O-])cc(C(F)(F)F)c(N)c1[N+](=O)[O-]", "outcome": "inactive"}, {"molecule": "c1ccc2[nH]c(-c3cscn3)nc2c1", "outcome": "inactive"}, {"molecule": "O=C(O)c1ccccc1", "outcome": "inactive"}, {"molecule": "CCCCOC(=O)[C@@H](C)Oc1ccc(Oc2ccc(C(F)(F)F)cn2)cc1", "outcome": "inactive"}, {"molecule": "C#C[C@]1(O)CC[C@H]2[C@@H]3CCC4=CC(=O)CC[C@@H]4[C@H]3CC[C@@]21CC", "outcome": "inactive"}, {"molecule": "N#CSCSc1nc2ccccc2s1", "AC50": "6.89 µM (active)", "outcome": "inactive"}, {"molecule": "CCCCOCCOCCOCc1cc2c(cc1CCC)OCO2", "outcome": "inactive"}, {"molecule": "CCCCC(CC)COC(=O)c1ccccc1C(=O)O", "note": "(stereo not given)", "outcome": "inactive"}, {"molecule": "CN(C)C(=O)Nc1ccc(Cl)c(Cl)c1", "outcome": "inactive"}, {"molecule": "CCOC(=O)COc1cc(-n2ncc(C(F)(F)F)c(C)c2=O)c(F)cc1Cl", "outcome": "inactive"}, {"molecule": "COC(=O)c1ccccc1S(=O)(=O)NC(=O)Nc1nc(OC(F)F)cc(OC(F)F)n1", "outcome": "inactive"}, {"molecule": "CCN(CC)C(=O)c1cccc(C)c1", "outcome": "inactive"}, {"molecule": "CCN(Cc1c(F)cccc1Cl)c1c([N+](=O)[O-])cc(C(F)(F)F)cc1[N+](=O)[O-]", "outcome": "inactive"}, {"molecule": "CCOC(=O)[C@H](C)Oc1ccc(Oc2nc3ccc(Cl)cc3o2)cc1", "outcome": "inactive"}, {"molecule": "S=C([S-])NCCNC(=S)[S-].[Mn+2]", "outcome": "inactive"}, {"molecule": "CC(=O)S[C@@H]1CC2=CC(=O)CC[C@]2(C)[C@H]2CC[C@@]3(C)[C@@H](CC[C@@]34CCC(=O)O4)[C@H]12", "outcome": "inactive", "AC50": "7.33 µM (active) and 26.6 µM (active) and 18.4 µM (active)"}, {"molecule": "CSC(=O)c1cccc2nnsc12", "outcome": "inactive"}, {"molecule": "CCC(C)OC(=O)N1CCCCC1CCO", "note": "(stereo not given)", "outcome": "inactive"}, {"molecule": "CCCCCCC(C)OC(=O)COc1nc(F)c(Cl)c(N)c1Cl", "note": "(stereo not given)", "outcome": "inactive"}, {"molecule": "CCCOC(=O)NCCCN(C)C", "outcome": "inactive"}, {"molecule": "COC(=O)c1ccc(CNS(C)(=O)=O)cc1S(=O)(=O)NC(=O)Nc1nc(OC)cc(OC)n1", "outcome": "inactive"}, {"molecule": "COC(=O)c1ccccc1C(=O)O", "outcome": "inactive"}, {"molecule": "CC(C)(c1ccc(O)cc1)c1ccc(O)cc1", "outcome": "inactive"}]}]}
